This is a sample that favours compounds with a hit; in the whole collection about 2.9% have one here.
KLK7 zymogen act = activators of human kallikrein-7 zymogen; actives 0.9% (n = 370,000); AID 652039; activation, % at 7 µM; purified proKLK7, EDANS-DABCYL substrate fluorescence; 100% is mature enzyme control, 0% vehicle;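 active means activation above the mean of all tested compounds plus 3 SD, computed per campaign excluding outliers beyond control limits, cut at about 13% in these data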
PLC-gamma1 inh = PLC-gamma1 (human) inhibition, primary screen. P19174. purified PLC-gamma1, fluorogenic substrate, fluorescence. inhibition, % at 12.2 µM. actives 0.84% (n = 370,000). AID 720700; in the data active means inhibition above about 9.5%
ADAM17 inh = inhibits human ADAM17; recombinant ADAM17, EDANS/DABCYL FRET peptide cleavage; inhibition, % at 6.95 µM; actives 0.83% (n = 370,000); AID 720648;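 active means inhibition above the mean of compounds lying between control limits plus 3 SD, set per campaign, cut at about 8.5% in these data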;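 further: 0% = DMSO-only wells as the low control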
PLCb3 inh = PLC-beta3 (human) inhibition, primary screen | AID 720704 | actives 0.18% (n = 370,000) | Purified PLC-beta3, fluorogenic substrate, fluorescence | inhibition, % at 12.2 µM | Q01970; in the data active means inhibition above about 11%;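 further: 0% = median of compound wells on plate and 100% = full blocker control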
ADAM10 inh = ADAM10 inhibition, QFRET primary screen | recombinant ADAM10, EDANS/DABCYL FRET peptide cleavage, 3 h | inhibition, % at 7 µM | AID 720582 | actives 0.62% (n = 370,000);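 active means inhibition above a per-campaign cutoff equal to the mean of compounds falling between control-based bounds plus 3 SD, cut at about 20% in these data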;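 further: 0% = DMSO wells while the 100% control is not disclosed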
Target sequence (O14672 214-748 limits assumed): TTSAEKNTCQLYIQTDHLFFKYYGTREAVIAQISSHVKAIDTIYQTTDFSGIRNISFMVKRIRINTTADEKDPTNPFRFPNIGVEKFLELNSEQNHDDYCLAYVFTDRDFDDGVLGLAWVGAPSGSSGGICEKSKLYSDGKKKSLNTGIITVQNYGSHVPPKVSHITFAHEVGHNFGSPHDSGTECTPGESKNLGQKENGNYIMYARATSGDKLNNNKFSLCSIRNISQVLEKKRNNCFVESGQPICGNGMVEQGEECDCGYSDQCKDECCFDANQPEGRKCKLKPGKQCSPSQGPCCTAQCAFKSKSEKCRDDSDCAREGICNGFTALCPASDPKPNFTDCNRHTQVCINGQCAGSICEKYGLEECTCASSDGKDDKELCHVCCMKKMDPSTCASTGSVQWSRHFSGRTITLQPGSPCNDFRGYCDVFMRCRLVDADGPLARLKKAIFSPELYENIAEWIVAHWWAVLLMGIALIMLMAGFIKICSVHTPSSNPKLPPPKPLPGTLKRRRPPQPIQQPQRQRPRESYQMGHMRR
proKLK7 act conf = proKLK7 activation, confirmation; shares compounds with KLK7 zymogen act; purified proKLK7, EDANS-DABCYL substrate fluorescence; scaled: vehicle 0, mature enzyme 100; activation, % at 7 µM; actives 68% (n = 3,200);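 active means activation, as change over the incubation, above the mean of all tested compounds plus 3 SD, cut at about 13% in these data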
EDANS interfere = optically interferes with EDANS-DABCYL signal, flagging KLK7 hits; shares compounds with KLK7 zymogen act; EDANS-DABCYL substrate fluorescence interference, no enzyme, 4 h; solvent 0%, active enzyme control 100%; activation, % at 7 µM; actives 80% (n = 3,200); AID 686952;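 active means activation above the all-compound mean plus 3 SD, ignoring values outside control-based bounds, cut at about 4.8% in these data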;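 further: value is the 4 h activation minus the activation read at time zero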
An asterisk follows results filed as active; i = inactive; x = no result given.

SMILES	KLK7 zymogen act	PLC-gamma1 inh	ADAM17 inh	PLCb3 inh	ADAM10 inh	proKLK7 act conf	EDANS interfere
COC(=O)CSc1nc2ccccn2c(=O)c1C=O	58.7*	-14.4	-29.6	-18.6	-92.2	77.3*	69.3*
CCN(CC(=O)Nc1c(F)cccc1F)C(=O)c1cccc(-n2cnnn2)c1	-0.3	-2.5	-1.1	-2.9	-5.9	x	x
CCc1nn(CC(=O)NCCN2CCOCC2)c(=O)c2cc3c(OC)cccc3n12	27.2*	i	i	i	i	19.1*	28.4*
CCN1C(=O)/C(=C2\SC(=S)N(CCCOC)C2=O)c2ccccc21	19.7*	0.1	-6.6	3.9	-4.1	0.6	1.0
CCCC1(C)Nc2ccccc2-c2nc3ccccc3n21 (stereo not drawn)	63.1*	i	i	i	i	9.7	7.1*
Cc1cc(=O)oc2c(CN(C)Cc3ccccc3)c(O)ccc12	74.7*	i	i	i	i	72.2*	78.3*
COc1ccc(NC(=O)c2cccc3c(Br)cccc23)cc1	-0.2	0.7	-2.6	-8.8	-3.3	x	x
COc1ccc2cc3cc(C(=O)NCc4ccccn4)oc3nc2c1	42.1*	i	i	i	i	-18.1	-3.7
Cc1cccc(C(=O)O/N=C2\CCCc3ccccc32)c1	-0.4	0.6	-1.8	0.1	1.1	x	x
CN1CCN(C(c2ccc(Cl)cc2)c2cc(Cl)c3cccnc3c2O)CC1 (stereo not drawn)	-0.7	-14.4	7.5	-21.6	16.5	x	x
Cc1c(C)c2c(OCC(=O)NCc3ccccn3)cc3c(c2oc1=O)CCC(C)(C)O3	-23.6	-317.2	-412.8	-429.9	i	x	x
CCOc1ccccc1NC(=O)c1cc(S(=O)(=O)NCc2ccco2)ccc1F	0.6	-5.4	-0.4	-21.3	2.2	x	x
CN(C)CCNC(C(=O)Nc1cccc(C(F)(F)F)c1)c1ccccc1 (stereo not drawn)	0.4	2.4	-1.2	3.9	-9.9	x	x
C=CS(=O)(=O)N(Cc1ccc(C)cc1)[C@@H](CO)C(=O)OC	0.9	-1.1	-7.3	-1.1	-4.7	x	x
Cc1ccsc1C(C(=O)NCc1ccccc1)N(C(=O)c1csnn1)c1ccccc1 (stereo not drawn)	-0.7	1.5	0.2	-1.3	2.4	x	x
COc1ccc2cc3cc(C(=O)NCc4ccco4)oc3nc2c1	49.5*	i	i	i	i	-43.3	-26.5
O=C(Nc1ccc(Oc2ccccc2)cc1)C1CCN(c2nnc(-n3cccc3)s2)CC1	0.6	1.5	0.7	-1.8	4.4	x	x
CCc1cc(=O)oc2c(CN3CCN(C)CC3)c(O)ccc12	37.6*	i	i	i	i	72.0*	70.5*
COCCNC(=O)c1cc2c(=O)n3cccc(C)c3nc2n(Cc2ccncc2)c1=N	140.7*	-488.9	i	i	i	43.7*	54.2*
COCCCn1c(CCC(=O)O)ccc1-c1cccs1	12.7*	-186.9	-199.4	-203.9	i	6.9	8.7*
COc1ccc(CCNC(=O)CSc2ccccn2)cc1	0.5	0.2	-4.5	-4.4	-0.1	x	x
CCCc1cc(=O)oc2c3c(cc(OCC(=O)NCCN4CCOCC4)c12)OC(C)(C)CC3	31.9*	i	i	i	i	-10.7	-20.4
C#CCN1C(=O)[C@]2(NCCc3c2[nH]c2ccc(OC)cc32)c2cc(F)ccc21	0.1	-1.5	-5.1	1.0	0.3	x	x
Cc1cc(C)cc(N=Cc2c(O)c3ccccc3oc2=O)c1	0.4	-4.7	-3.6	-11.8	0.6	x	x
CCCC1CC(CSC(=N)N)OC1=O (stereo not drawn)	-0.2	-0.9	-5.3	1.4	-6.5	x	x
O=C(Nc1ncccc1O)c1ccc(Cl)c(S(=O)(=O)N2CCCCC2)c1	0.4	7.5	-2.5	1.0	8.1	x	x
COC(=O)C1CN(Cc2cn(CCC3OCCO3)nn2)CCS(=O)(=O)N1Cc1ccc(C)cc1 (stereo not drawn)	-0.7	3.2	-2.8	3.4	-4.2	x	x
